Most compounds without a hit are left out; they make up all but 4.6% or so of the library.
D1 PAM – human D1 dopamine receptor positive modulation; HEK293 TREx D1 cells, calcium flux, dopamine EC20 potentiation; potentiation, % at 10 µM; 360,000 tested, 0.036% active; AID 504651; in the data active = potentiation above about 30%; also: 0% is about no effect
D1 antag – human D1 dopamine receptor antagonism; activity change, negative = inhibition, % at 10 µM; P21728; 360,000 tested, 3.2% active; HEK293 TREx D1 cells, calcium flux, dopamine EC80; active compounds read low; in the data active = activity change below about -30%; also: % is scaled to controls: 0 for no effect and ±100 for the full control effect
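Antagonism measured as reduced calcium response to an EC80 dopamine addition following 180 s compound pre-read; cells were inducible HEK293 Trex D1 plated overnight at 30 C, read kinetically at 1 cycle/sec.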
D1 ag – human D1 receptor agonism | activation, % at 2 µM | HEK293 T-REx D1 cells, calcium flux, agonist mode | 360,000 tested, 1% active | AID 504660 | P21728; also: 0% is about no effect
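Inducible HEK293 T-REx D1 cells, force-coupled to calcium signalling, were plated at 4000 cells/well with tetracycline and held overnight at 30 C. After no-wash calcium dye loading, compound-evoked calcium rise over 180 s flagged agonists.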
TRHR ag – agonists of human TRH receptor | P34981 | TRHR cells, calcium flux fluo-8, FDSS agonist mode | activation, % at 2 µM | 360,000 tested, 0.18% active | AID 493084; also: 0% is about no effect
Target sequence (P34981 whole entry, looked up): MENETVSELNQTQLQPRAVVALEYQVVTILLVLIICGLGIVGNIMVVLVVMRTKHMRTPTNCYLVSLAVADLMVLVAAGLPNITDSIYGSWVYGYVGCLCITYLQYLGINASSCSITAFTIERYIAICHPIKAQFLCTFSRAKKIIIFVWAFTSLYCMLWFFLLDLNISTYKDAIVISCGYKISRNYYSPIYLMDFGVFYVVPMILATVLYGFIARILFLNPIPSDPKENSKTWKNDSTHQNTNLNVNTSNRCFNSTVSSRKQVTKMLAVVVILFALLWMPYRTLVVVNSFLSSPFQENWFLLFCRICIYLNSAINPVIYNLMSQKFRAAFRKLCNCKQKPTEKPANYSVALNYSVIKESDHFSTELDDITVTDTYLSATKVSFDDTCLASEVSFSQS
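TRHR-expressing cells loaded with fluo-8 calcium dye; 23 nL library compound pin-transferred, kinetic FDSS fluorescence (Ex 480/Em 530) recorded about 180 s for agonist-induced calcium release, before a 10 nM TRH EC20 addition for potentiator mode.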
TRHR enhancer – allosteric enhancers of human TRH receptor; 360,000 tested, 0.66% active; TRHR cells, fluo-8 calcium fluorescence, EC20 TRH enhancement; enhancement, % at 2 µM; in the data active = enhancement above about 30%; also: 0% is about no effect
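Enhancer read-out: after compound pinning and an initial kinetic agonist-mode read, an EC20 of TRH (10 nM final) was injected and fluo-8 calcium signal (Ex 480/Em 530) followed at 1 s/cycle for 100 cycles in TRHR-expressing cells.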
* hit, by the source's call; x = not tested or not shown; ! = not confirmed by another sample. Rule as the data show it, unless noted: active = activation above about 30%; inactive = the rest.

SMILES	D1 PAM	D1 antag	D1 ag	TRHR ag	TRHR enhancer
COc1ccc(S(=O)(=O)N2CCN(CC(=O)Nc3ccc(F)c(F)c3)CC2)cc1	-8	-33*	8	0	-1
COc1ccc(NC(=O)CSc2nnc(-c3nonc3NC(C)=O)n2-c2ccccc2)cc1	1	-46*	-2	0	1
CCOCCCNC(=S)N1CCCN(c2nc3cc(C)c(C)cc3cc2C#N)CC1	-3	-33*	0	-1	4
COc1ccc(S(=O)(=O)Nc2ccc(-c3cn4c(C)csc4n3)cc2)cc1	-4	-72*	1	-1	2
CN(C)c1ccc(CN(CC2CCCO2)C(=O)COc2ccccc2Cl)cc1 (configuration not stated)	-2	-17	2	-1	-3
Cc1ccc(CSc2nnc(C)c(=O)n2N)cc1	3	-48*	1	0	-4
CCN(CC)c1ccc(/C=N/Nc2nc3ccccc3[nH]2)cc1	-2	-62*	1	0	2
CC/C(=C(\c1ccc(O)cc1)c1ccc(OCCN(C)C)cc1)c1ccccc1	-2	9	15	1	8
Cc1cccc(CCn2c(=O)c3ccccc3n(Cc3ccccc3C)c2=O)c1	-2	3	1	0	3
O=c1/c(=C/c2ccc(O)c([N+](=O)[O-])c2)sc2nc3ccccc3n12	-8	-2	7	0	0
O=C(NN=C1CCN(Cc2ccccc2)CC1)c1ccccc1O	-2	-31*	0	1	4
O=C(CSC1=NC(=O)C(c2ccccc2)C(=O)N1)Nc1ccccc1Cl (configuration not stated)	0	-10	-1	0	0
Cn1c(NCCc2ccccc2)cc(=O)n(C)c1=O	0	12	1	1	8
Cc1cccc(OCCCCCn2ccnc2)c1C	-6	3	46*	-1	3
Cc1ccccc1Cn1c(C)c(CNCc2ccccc2)c(C(=O)O)c1C	0	-7	-1	1	5
CCOc1ccc(S(=O)(=O)N(C)c2ccc(OCC(=O)N3c4ccc(C)cc4C4CN(C)CCC43)cc2)cc1 (configuration not stated)	-6	-40*	1	0	5
O=[N+]([O-])c1ccc(Cl)c(-c2ccc(/C=N/n3cnnc3)o2)c1	-1	-42*	0	-1	-4
Cc1cccc(N2CCN(C(=O)CCn3c(=O)[nH]c4ccsc4c3=O)CC2C)c1 (configuration not stated)	-6	-13	-4	-2	32*
N=C1/C(=C\c2coc3ccccc3c2=O)C(=O)N=C2SC(c3ccncc3)=NN12	-2	-31*	256*	146*	33*
COc1ccc(N=C2NC(=O)C(CO)(CO)S2)cc1	-10	-51*	2	0	9
CCc1ccc(-n2nc(C)c3c(C(=O)Nc4ccc(Cl)cc4)cc(C)nc32)cc1	-4	-4	4	1	-12
COC(=O)[C@@]1(Cc2ccc(OC)cc2)[C@@H]2C(=CC(=O)[C@H]2CC(=O)C(=O)N(C)C)CN1C(=O)c1ccccc1	-4	-10	4	-1	-3
C=CCn1c(COc2cccc3ccc(C)nc23)nnc1SCC(=O)OC	-4	-12	2	0	-1
CNc1oc(-c2ccc(OCc3ccccc3)cc2)nc1C#N	-9	-32*	5	0	-7
Cc1ccccc1NS(=O)(=O)c1cccc2nonc12	-2	2	0	0	19
SMILES	D1 PAM	D1 antag	D1 ag	TRHR ag	TRHR enhancer
CC(C)n1c(=O)c2oc3ccccc3c2n(CC(=O)Nc2ccccc2Cl)c1=O	1	17	6	1	-1
CN(CC1COc2ccccc2O1)C(=O)c1cc(COc2c(F)cccc2F)on1 (configuration not stated)	-3	-46*	18	1	0
Cc1c(NC(=O)/C=C/c2ccc(S(=O)(=O)N3CCOCC3)cc2)c(=O)n(-c2ccccc2)n1C	-1	-8	1	0	34*
O=C(c1ccc2c(=O)n3c(nc2c1)CCCCC3)N1CCN(c2ccc(F)cc2)CC1	-11	-50*	1	0	-2
Cc1ccc(-c2noc(CCC(=O)NCCN3CCN(Cc4ccccc4)CC3)n2)cc1	-7	-20	13	0	-10
CC1=C/C(=C\C=C(C#N)C#N)N(C)c2ccccc21	-12	-35*	45*	24	-4
Cc1ccc(NC(=O)NC2CC(=O)N(c3ccc4c(c3)OCCO4)C2)c(C)c1 (configuration not stated)	-4	-47*	-1	0	1
CCOC(=O)c1ccccc1NC(=O)N1CCCn2nc(C)cc21	-4	-6	0	0	10
CCOc1ccc(-n2ccnc2SCC(=O)Nc2nc3ccc(C)cc3s2)cc1	-1	17	0	0	2
CCc1cccc(C)c1NC(=O)C(CC)n1ncn2c(cc3cc(C)ccc32)c1=O (configuration not stated)	6	14	3	0	2
CC(C)COc1ccc(C(=O)Nc2cc(-c3ccccc3)no2)cc1	1	-10	8	2	-2
COc1ccccc1CNCc1cc(Br)ccc1OC	-3	-1	37*	2	-6
O=C(CNC(=O)C1CCCCC1)Nc1ccccc1Cl	16	-93*	2	-1	-2
COc1ccc(CN=C2Nc3ccccc3CS2)cc1	-7	-32*	11	1	-6
COc1ccc([N+](=O)[O-])cc1NC(=O)CCS(=O)(=O)c1ccc(Br)cc1	-8	-33*	3	-1	-1
Cc1cc(NC(=O)c2cc(-c3ccc(Br)cc3)on2)nn1Cc1ccc(Cl)cc1	0	-4	0	2	6
CCOC(=O)c1sc2ncn(CC(=O)Nc3ccc(OC)c(Cl)c3)c(=O)c2c1C	1	-22	2	1	3
CCn1cc2nc(SCc3cc(C)ccc3C)n(Cc3ccc(C)cc3)c(=O)c2n1	1	32	2	0	11
CC(C)[C@H](NC(=O)c1ccccc1Br)C(=O)OCc1nc2ccsc2c(=O)[nH]1	-3	-30*	2	0	-8
COc1ccc(C(=O)OCC(=O)Nc2ccc(Cl)c(C(F)(F)F)c2)c(OC)c1OC	-9	-11	5	2	-6
O=C(O)c1ccccc1-c1noc(-c2ccccc2F)n1	0	-4	3	0	0
Cc1cc2c(s1)c1cnn(Cc3cc(F)cc(F)c3)c(=O)c1n2C	-6	-23	2	0	2
